For 76 molecules, inhibition results are on record in PubChem BioAssay AID588518 (NMMLSC, 2011).

About 20 (1%) of roughly 1,700 compounds were called active. The sample as a whole holds a higher share of actives than the screen did. Unmarked numbers belong to inactive results. No stated cut-off is given here; in the data, active means inhibition above about 26%; inactive means the rest.

Usually inhibition stands for the change of the read-out against control, counted positive when it falls.

The experiment deals with Candida albicans multidrug efflux pump MDR1 (expressed in S. cerevisiae AD1-8u). The experiment can be described thus: inhibitors of Candida albicans Mdr1 efflux, confirmation, flow cytometry, singleplex, Cherry Pick1 set (AID 588518).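 Further: 0% = DMSO vehicle and 100% = reference inhibitor; higher means more Nile Red retained so more efflux inhibition.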 The note with it: S. cerevisiae AD/CaMDR1, Nile Red efflux, at 10 µM, stronger effect = higher value. A general note: In flow cytometry, cells or beads pass a laser one at a time.
As to `O=C(NCc1ccccc1)C(=O)NCC1OCCN1S(=O)(=O)c1ccc(Br)cc1` (stereo unspecified), the inhibition was -0.13%.
On to `CCOc1ccc(C2/C(=C(/O)c3ccc4c(c3)CC(C)O4)C(=O)C(=O)N2CCCn2ccnc2)cc1` (stereo unspecified), for which the inhibition was 0.05%.
As for `COc1ccc(/C=C(\C#N)c2c[nH]c3ccccc23)cc1`, the inhibition is 0.1%.
Turning to `CC(C)C(=O)N1CCC2(CC1)Oc1ccc(F)cc1C(=O)C21CC(c2ccccc2)=NO1` (stereo unspecified), the inhibition was 45.9% (active).
In the case of `Cc1ccc(/C=C(\C#N)C(=O)Nc2cccc3ncccc23)o1`, the inhibition was -0.29%.
The value for `CN=C(c1ccccc1)c1c(C)cccc1C` was -0.14%; that for `COc1ccc2[nH]c3c(C)c4cc[n+](C)cc4c(C)c3c2c1` was 0.07%; that for `Cc1ccc(Cn2c(C)nc3c(c2=O)c2nc4ccccc4nc2n3Cc2ccco2)cc1` was 0.02%.
Turning to `COc1ccccc1/C=C/C=N/n1c(-c2ccc(Cl)cc2Cl)n[nH]c1=S`, the inhibition was 0.32%.
For the molecule `O=C(Cc1ccc(Br)cc1)N1CCN(c2ccccn2)CC1`, the inhibition is -0.14%.
In the case of `Cc1c(CCOC(=O)CC23CC4CC(CC(C)(C4)C2)C3)sc[n+]1Cc1ccc([N+](=O)[O-])cc1`, the inhibition was -0.01%.
The value for `O=C1NC(=O)C2C1C(c1ccc([N+](=O)[O-])cc1)=NN2Cc1ccccc1` (stereo unspecified) was 0.35%; that for `C/C(N)=C(/C#N)C(=O)COC(=O)c1cc(-c2cccc(Br)c2)nc2ccccc12` was -0.13%; that for `CCOC(=O)c1c(NC(=S)NC(=O)c2ccco2)sc2c1CCCC2` was -0.19%.
With `Cc1cc(/C=N/NC(=O)CC2(C)OCCO2)c(C)n1-c1ccc(Cl)c(Cl)c1`, the inhibition is 0.16%.
Turning to `CN1CCN(S(=O)(=O)c2ccc(NC(=S)NC(=O)C3CC3)cc2)CC1`, the inhibition is -0.06%.
On to `Cc1nn(C)cc1N1C(=O)c2cccc3c(N)ccc(c23)C1=O`, for which the inhibition was 0.11%.
`COc1ccc(S(=O)(=O)N2CCOC2CNC(=O)C(=O)NCc2ccc(F)cc2)cc1` (stereo unspecified): the inhibition is 0.32%.
Take `Cc1ccc2c(c1)NC(=O)[C@@]1(C)[C@@H](c3ccccc3)[C@H]3COc4ccc(Cl)cc4[C@@H]3N1C2=O`: the inhibition is -0.01%.
For `CCCCOc1ccc(C(=O)NCC(=O)OCC(=O)c2c(N)n(C)c(=O)n(C)c2=O)cc1` the value was -0.28%; for `COc1ccc(C(=O)C2CCCN(Cc3cccn3-c3ccccn3)C2)c(C)c1` (stereo unspecified), -0.17%; for `O=C(/C=C/c1c(Cl)cccc1Cl)NCc1ccccc1`, 0.02%.
Consider `CCCc1nc(N2CCN(C)CC2)c2sc(=S)n(-c3ccccc3)c2n1`, for which the inhibition is -0.01%.
`CC[n+]1cc(C)ccc1/C=C/c1ccc(N(C)C)cc1`: the inhibition was 10.7%.
Regarding `CCc1ccc(NC(=O)Cn2ncn3c(cc4ccccc43)c2=O)cc1`, the inhibition was -0.1%.
Take `Cc1cccc(NC(=O)COc2ccccc2C)n1`: the inhibition is -0.06%.
Consider `COc1ccccc1CSc1ncc(-c2ccc([N+](=O)[O-])cc2)[nH]1`, for which the inhibition is -0.17%.
In the case of `O=C(CSc1nnc(-c2cccnc2)n1Cc1ccco1)c1ccc(Cl)c(Cl)c1`, the inhibition was 0.13%.
The value for `O=C(OCc1ccc(-c2ccccc2)cc1)c1cccc(O)c1` was -0.19%; that for `CCNc1c(NS(=O)(=O)c2ccc(C3CCCCC3)cc2)c(=O)oc2ccccc12` was -0.16%; that for `CCCCN1C(=O)/C(=C/C=C2/C=Cc3ccccc3N2CC)SC1=S` was -0.28%.
As for `O=C(Cn1c(COc2ccccc2)nc2ccccc21)Nc1cc(Cl)c(Cl)cc1Cl`, the inhibition was 0.02%.
Turning to `Cc1nc2c(C(=O)NCc3ccc4c(c3)OCO4)c[nH]n2c(=O)c1Cc1ccccc1F`, the inhibition was -0.28%.
On to `O=C(CCCCCn1c(=O)[nH]c2ccccc2c1=O)NCCc1c[nH]c2ccccc12`, for which the inhibition was -0.03%.
Consider `O=S(=O)(c1ccccc1)N1CCc2ccccc21`, for which the inhibition was 0.11%.
On to `Cc1ccc(N=C2NC(=O)/C(=C/C=C/c3ccco3)S2)cc1C`, for which the inhibition was 0.12%.
On to `O=C(CNC(=O)c1ccc(-c2ccccc2)cc1)OCc1ccc(Cl)cc1`, for which the inhibition was 0.01%.
For `CCOc1ccc2nc(Cl)c(C3CC(c4ccccc4)=NN3C(=O)c3cccs3)cc2c1` (stereo unspecified) the value was 0%; for `Cc1oc2cc3oc(=O)ccc3cc2c1C`, -0.03%.
Take `COc1ccc2sc(-c3ccccc3OC)c(-c3ccc(OCCN4CCCC4)cc3)c2c1`: the inhibition is 5.13%.
The value for `CC12CCC(C(=O)N(c3cccc(Cl)c3)C1=O)C2(C)C` (stereo unspecified) was -0.13%; that for `O=C(Nc1ccc(NC(=O)c2cccs2)cc1)c1ccc2ccccc2c1` was 0.05%.
For the molecule `Cc1nn(C)cc1C(=O)Nc1ccccc1Br`, the inhibition was -0.15%.
Turning to `Cc1cc(C(=O)Nc2ccc(C)c(S(=O)(=O)N3CCOCC3)c2)c2ccccc2n1`, the inhibition is -0.31%.
Consider `CCCCCC(=O)Nc1ccc(C(=O)N/N=C/c2ccc([N+](=O)[O-])cc2)cc1`, for which the inhibition was -0.14%.
As for `COc1ccc(NC(=S)N2CCc3cc(OC)c(OC)cc3C2)cc1`, the inhibition was -0.21%.
As for `NNC(=O)COc1ccc(C2SCCS2)cc1`, the inhibition is -0.31%.
For the molecule `COc1ccc(C(=O)NC2CC(C)(C)Cc3c2cnn3-c2ccccc2)c(OC)c1` (stereo unspecified), the inhibition was -0.03%.
The value for `COc1cccc(NC(=O)CN(C)C(=O)/C=C/c2cc(OC)ccc2OC)c1` was -0.16%; that for `COc1ccccc1NC(=O)C1CCCN1S(=O)(=O)c1ccc(Cl)cc1` (stereo unspecified) was -0.11%; that for `CC1CCc2c(sc(NC(=O)c3ccc(Cn4cc(Br)cn4)o3)c2C(N)=O)C1` (stereo unspecified) was -0.1%.
With `CSCCC(NC(=O)COc1ccccc1)C(=O)OCCOc1ccc(Br)cc1` (stereo unspecified), the inhibition was -0.39%.
With `C[n+]1ccc(/C=C/c2c[nH]c3ccccc23)cc1`, the inhibition was 5.81%.
Take `CN(C)S(=O)(=O)c1cc(C(=O)Nc2ccn(C)n2)c(Cl)cc1Cl`: the inhibition is -0.29%.
The value for `Cc1ccc2[nH]c3c(=O)n(CC(=O)NCCc4ccc(Cl)cc4)ncc3c2c1` was -0.13%.
For `CCCc1nnc(SCC(=O)Nc2ccc(C(=O)OCC)cc2)o1` the value was 0.19%; for `CC(/C=N/NC(=O)c1cc(-c2ccc3ccccc3c2)n[nH]1)=C\c1ccco1`, -0.25%; for `O=C(Cc1ccccc1)NCC1OCCc2ccccc21` (stereo unspecified), -0.13%.
The value for `Cc1csc(NC(=O)c2ccc(-c3ccc(Cl)cc3Cl)o2)n1` was 0.14%.
As to `COc1cccc(-c2sc3ccc(OC)cc3c2-c2ccc(OCCN3CCCCC3)cc2)c1`, the inhibition was 20.7%.
The value for `COc1ccc(C(=O)NC(=S)Nc2ccc(N3CCCC3)cc2)cc1OC` was -0.18%; that for `Cc1cc(C)cc(NC(=O)C(OC(=O)c2ccc(O)cc2)c2ccccc2)c1` (stereo unspecified) was -0.15%; that for `CSCCC(NS(=O)(=O)c1ccc(C)cc1)C(=O)N1CCCC1` (stereo unspecified) was -0.25%.
Turning to `CCn1c(/C=C/c2ccc([N+](=O)[O-])o2)nc2ccccc2c1=O`, the inhibition is 1.88%.
`O=C(CN1C(=O)C2C3CCC(C3)C2C1=O)Oc1ccc2ccccc2c1` (stereo unspecified): the inhibition was 0.12%.
For `CC(/C=C/c1ccccc1)=N\NC(=O)C1CC1(C)c1ccccc1` (stereo unspecified) the value was -0.16%; for `COc1ccc(C(=O)NC2CCCc3c2cnn3-c2cccc(C)c2C)c(OC)n1` (stereo unspecified), -0.16%; for `CCNC(=O)c1c(O)c2cccc3c2n(c1=O)CC3`, -0.2%.
For `Cc1ccc(OCc2cc(C(=O)N(C)CCc3ccccc3)no2)cc1C` the value was -0.03%.
With `CCOC(=O)CNC(=O)CSc1nnnn1-c1cc(C)ccc1C`, the inhibition was -0.31%.
As for `CCOc1ccc(/C=C2\SC(=S)N(NC(=O)c3ccncc3)C2=O)cc1OC`, the inhibition was -0.14%.
With `COc1ccc(-c2sc3ccccc3c2-c2ccc(OCCN3CCOCC3)cc2)cc1`, the inhibition is 0.1%.
For the molecule `CCOc1ccccc1/C=c1\sc2nc(-c3ccco3)nn2c1=O`, the inhibition is 0.22%.
With `CCCCCCCCCCCCCCCC(=O)OC/C=C(C)/C=C/C=C(C)/C=C/C1=C(C)CCCC1(C)C`, the inhibition was -0.1%.
For `Cc1ccc(Cn2nnc3c(=O)[nH]c(C4CCN(S(=O)(=O)/C=C/c5ccccc5)CC4)nc32)cc1`, the inhibition was -0.18%.
With `C=CCC[C@@H](Cc1ccc(F)cc1)C(=O)OC[C@H](Cc1c[nH]c2ccccc12)NC(=O)[C@@H](CC=C)CC(=O)N(CCO)Cc1ccccc1`, the inhibition was 56.2% (active).
